# Several values for one entry are separate records, joined by “and”; a condition that tells them apart may be missing. Identical values can stand only once. Some structures have more than one record in an assay (separate samples or runs), and their calls can disagree. Activity calls are given as the source filed them. The calls were made as follows: active = hit-call score of the fitted dose curve at least 0.9, where 1 is the maximum; inactive = score below 0.9.
# Assays:
# [1] = BSK_CASM3C_SRB: Viability Assessment in the BioMAP Diversity Plus: CASM3C Assay (AID 2283050); settings: primary human coronary artery smooth muscle cells;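 also: total protein by SRB staining as cytotoxicity measure in parallel cultures; cells exposed to compound for 24 h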
# [2] = read-out: Thrombomodulin, THBD (gene 7056); test: BSK_CASM3C_Thrombomodulin: BioMAP Diversity Plus: CASM3C Assay for Thrombomodulin Biomarker Activity (AID 2283051); settings: primary human coronary artery smooth muscle cells; actives raise or lower the signal;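 also: thrombomodulin protein level measured by ELISA 24 h after dosing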
# [3] = read-out: Tissue Factor, F3 (gene 2152); test: BSK_CASM3C_TissueFactor: BioMAP Diversity Plus: CASM3C Assay for Tissue Factor Biomarker Activity (AID 2283052); settings: primary human coronary artery smooth muscle cells; actives raise or lower the signal;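 also: cell surface tissue factor protein level read by ELISA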
# [4] = read-out: Interferon-gamma inducible Protein 10 (IP10), CXCL10 (gene 3627); test: BSK_hDFCGF_IP10: BioMAP Diversity Plus: hDFCGF Assay for Interferon-gamma inducible Protein 10 (IP10) Biomarker Activity (AID 2283053); settings: primary human foreskin fibroblasts; actives raise or lower the signal
# How it was run: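 ELISA quantification of IP-10 after a 24 h chemical exposure of human dermal foreskin fibroblast primary cultures. Both increases and decreases versus DMSO fitted.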
# [5] = read-out: Urokinase-type plasminogen activator receptor (uPAR), PLAUR (gene 5329); test: BSK_CASM3C_uPAR: BioMAP Diversity Plus: CASM3C Assay for Urokinase-type plasminogen activator receptor (uPAR) Biomarker Activity (AID 2283054); settings: primary human coronary artery smooth muscle cells; actives raise or lower the signal;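 also: cell-surface uPAR protein level quantified by ELISA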
# [6] = read-out: Vascular cell adhesion molecule 1 (VCAM1), VCAM1 (gene 7412); test: BSK_CASM3C_VCAM1: BioMAP Diversity Plus: CASM3C Assay for Vascular cell adhesion molecule 1 (VCAM1) Biomarker Activity (AID 2283055); settings: primary human coronary artery smooth muscle cells; actives raise or lower the signal;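 also: VCAM-1 protein level quantified by ELISA on the cells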
# [7] = read-out: Collagen III, COL3A1 (gene 1281); test: BSK_hDFCGF_CollagenIII: BioMAP Diversity Plus: hDFCGF Assay for Collagen III Biomarker Activity (AID 2283056); settings: primary human foreskin fibroblasts; actives raise or lower the signal
# How it was run: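 ELISA read-out of collagen III from human skin fibroblast cultures sampled 24 h post-dosing. Values were derived by bidirectional fitting relative to the DMSO vehicle control.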
# [8] = read-out: Epidermal growth factor receptor (EGFR), EGFR (gene 1956); test: BSK_hDFCGF_EGFR: BioMAP Diversity Plus: hDFCGF Assay for Epidermal growth factor receptor (EGFR) Biomarker Activity (AID 2283057); settings: primary human foreskin fibroblasts; actives raise or lower the signal
# How it was run: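 EGFR levels by ELISA in human dermal fibroblast cultures, 24 h post-treatment, fitted bidirectionally versus DMSO. Parallel wells stained with sulforhodamine B to detect overt cytotoxicity.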
# [9] = read-out: Macrophage colony-stimulating factor (MCSF), CSF1 (gene 1435); test: BSK_hDFCGF_MCSF: BioMAP Diversity Plus: hDFCGF Assay for Macrophage colony-stimulating factor (MCSF) Biomarker Activity (AID 2283060); settings: primary human foreskin fibroblasts; actives raise or lower the signal
# How it was run: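 Primary human foreskin fibroblasts dosed with chemical; 24 h later, M-CSF quantified by ELISA; curves fitted in both directions vs DMSO negative control.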
# [10] = BSK_hDFCGF_SRB: Viability Assessment in the BioMAP Diversity Plus: hDFCGF Assay (AID 2283061); settings: primary human foreskin fibroblasts;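 also: cells exposed to compound for 24 h before the read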
# How it was run: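 Readout is SRB absorbance at 560 nm, reflecting total protein in parallel cultures of human foreskin fibroblasts harvested 24 h after chemical dosing. Activity was fitted bidirectionally relative to DMSO.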
# [11] = read-out: TIMP metallopeptidase inhibitor 1 (TIMP1), TIMP1 (gene 7076); test: BSK_hDFCGF_TIMP1: BioMAP Diversity Plus: hDFCGF Assay for TIMP metallopeptidase inhibitor 1 (TIMP1) Biomarker Activity (AID 2283062); settings: primary human foreskin fibroblasts; actives raise or lower the signal
# How it was run: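 Human skin fibroblasts (primary), hDFCGF system; compound exposure 24 h; TIMP-1 by ELISA; bidirectional fit vs DMSO negative control; overt cytotoxicity by SRB in parallel wells.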
# [12] = read-out: Monokine induced gamma interferon (MIG), CXCL9 (gene 4283); test: BSK_hDFCGF_MIG: BioMAP Diversity Plus: hDFCGF Assay for Monokine induced gamma interferon (MIG) Biomarker Activity (AID 2283063); settings: primary human foreskin fibroblasts; actives raise or lower the signal
# How it was run: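 Chemicals were added to primary human foreskin fibroblast cultures, which were sampled 24 h later. MIG levels were then quantified by ELISA and responses fitted in both directions relative to DMSO.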
# [13] = read-out: Matrix Metallopeptidase 1 (MMP1), MMP1 (gene 4312); test: BSK_hDFCGF_MMP1: BioMAP Diversity Plus: hDFCGF Assay for Matrix Metallopeptidase 1 (MMP1) Biomarker Activity (AID 2283064); settings: primary human foreskin fibroblasts; actives raise or lower the signal
# How it was run: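 Human foreskin fibroblasts exposed to chemical for 24 h; MMP1 detected by ELISA, with DMSO as baseline for bidirectional fitting.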
# [14] = read-out: Vascular cell adhesion molecule 1 (VCAM1), VCAM1 (gene 7412); test: BSK_hDFCGF_VCAM1: BioMAP Diversity Plus: hDFCGF Assay for Vascular cell adhesion molecule 1 (VCAM1) Biomarker Activity (AID 2283065); settings: primary human foreskin fibroblasts; actives raise or lower the signal;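 as to AC50: VCAM-1 protein level quantified by ELISA after 24 h chemical exposure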
# How it was run: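 Human foreskin fibroblast primary cells, chemical exposure 24 h; VCAM-1 by ELISA; bidirectional fit, DMSO = negative control/baseline.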
# [15] = read-out: Plasminogen activator inhibitor-1 (PAI1), SERPINE1 (gene 5054); test: BSK_hDFCGF_PAI1: BioMAP Diversity Plus: hDFCGF Assay for Plasminogen activator inhibitor-1 (PAI1) Biomarker Activity (AID 2283066); settings: primary human foreskin fibroblasts; actives raise or lower the signal
# How it was run: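 PAI-1 levels in human dermal foreskin fibroblasts were quantified by ELISA 24 h after dosing, with gain or loss analysed against DMSO. Overt cytotoxicity was checked by sulforhodamine B total-protein staining in parallel cultures.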
# [16] = read-out: Intercellular Adhesion Molecule 1 (ICAM1), ICAM1 (gene 3383); test: BSK_KF3CT_ICAM1: BioMAP Diversity Plus: KF3CT Assay for Intercellular Adhesion Molecule 1 (ICAM1) Biomarker Activity (AID 2283067); settings: primary human keratinocytes with fibroblasts; actives raise or lower the signal
# How it was run: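 ICAM-1 levels are measured by ELISA 24 h after dosing a primary human co-culture of keratinocytes and foreskin fibroblasts. Activity in either direction is fitted relative to DMSO vehicle.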
# [17] = read-out: Interferon-gamma inducible Protein 10 (IP10), CXCL10 (gene 3627); test: BSK_KF3CT_IP10: BioMAP Diversity Plus: KF3CT Assay for Interferon-gamma inducible Protein 10 (IP10) Biomarker Activity (AID 2283068); settings: primary human keratinocytes with fibroblasts; actives raise or lower the signal
# How it was run: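 In a primary skin co-culture of keratinocytes and fibroblasts, IP-10 is quantified by ELISA at 24 h after dosing. SRB staining of parallel wells monitors overt toxicity. Curves are fitted both directions against DMSO.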
# [18] = BSK_KF3CT_SRB: Viability Assessment in the BioMAP Diversity Plus: KF3CT Assay (AID 2283069); settings: primary human keratinocytes with fibroblasts;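 also: read 24 h after compound addition; fitted for both signal gain and loss against DMSO baseline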
# How it was run: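 Overt cytotoxicity is assessed as total protein by sulforhodamine B staining in parallel human skin co-cultures at 24 h after dosing. DMSO serves as negative control and baseline.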
# [19] = BSK_hDFCGF_Proliferation: Cell Proliferation Assessment in the BioMAP Diversity Plus: hDFCGF Assay (AID 2283059); settings: primary human foreskin fibroblasts;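 also: curves fitted for both rise and fall of signal versus DMSO baseline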
# How it was run: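 Primary human foreskin fibroblasts, sub-confluent; […]; 10% TCA fix, 0.1% SRB stain, A560 total protein. Gain/loss fitted bidirectionally vs DMSO control.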
# [20] = read-out: Interleukin-8 (IL8), CXCL8 (gene 3576); test: BSK_hDFCGF_IL8: BioMAP Diversity Plus: hDFCGF Assay for Interleukin-8 (IL8) Biomarker Activity (AID 2283058); settings: primary human foreskin fibroblasts; actives raise or lower the signal
# How it was run: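 Cells used are human skin primary fibroblasts. Chemical is added, cultures run 24 h, then IL-8 is quantified by ELISA, and gain or loss versus DMSO control is fitted in both directions.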
smiles,measurement,setting,value
CS(C)(=O)=O,outcome,[1],inactive
same,outcome,[2],inactive
same,outcome,[3],inactive
same,outcome,[4],inactive
same,outcome,[5],inactive
same,outcome,[6],inactive
same,outcome,[7],inactive
same,outcome,[8],inactive
same,outcome,[9],inactive
same,outcome,[10],inactive
same,outcome,[11],inactive
same,outcome,[12],inactive
same,outcome,[13],inactive
same,outcome,[14],inactive
same,outcome,[15],inactive
same,outcome,[16],inactive
same,outcome,[17],inactive
same,outcome,[18],inactive
C=C(C)C(=O)OCCC(F)(F)C(F)(F)C(F)(F)C(F)(F)C(F)(C(F)(F)F)C(F)(F)F,outcome,[1],inactive
same,outcome,[2],inactive
same,outcome,[3],inactive
same,outcome,[4],inactive
same,outcome,[5],inactive
same,outcome,[6],inactive
same,outcome,[7],inactive
same,outcome,[8],inactive
same,outcome,[19],inactive
same,outcome,[9],inactive
same,outcome,[10],inactive
same,outcome,[11],inactive
same,outcome,[12],inactive
same,outcome,[13],inactive
same,outcome,[14],inactive
same,outcome,[15],inactive
same,outcome,[16],inactive
same,outcome,[17],inactive
same,outcome,[18],inactive
CCCCCCC(C)OC(=O)CCCCC(=O)OC(C)CCCCCC (stereo unspecified),outcome,[1],inactive
same,outcome,[2],inactive
same,outcome,[3],inactive
same,outcome,[4],inactive
same,outcome,[5],inactive
same,outcome,[6],inactive
same,outcome,[7],inactive
same,outcome,[8],inactive
same,outcome,[9],inactive
same,outcome,[10],inactive
same,outcome,[11],inactive
same,outcome,[12],inactive
same,outcome,[13],inactive
same,outcome,[15],inactive
same,outcome,[16],inactive
same,outcome,[17],inactive
same,outcome,[18],inactive
O=C(O)C(F)(F)C(F)(F)C(F)F,outcome,[1],inactive
same,outcome,[2],inactive
same,outcome,[3],inactive
same,outcome,[4],inactive
same,outcome,[5],inactive
same,outcome,[6],inactive
same,outcome,[7],inactive
same,outcome,[8],inactive
same,outcome,[19],inactive
same,outcome,[9],inactive
same,outcome,[10],inactive
same,outcome,[11],inactive
same,outcome,[12],inactive
same,outcome,[13],inactive
same,outcome,[15],inactive
same,outcome,[16],inactive
same,outcome,[17],inactive
same,outcome,[18],inactive
Oc1ccc(Nc2ccccc2)cc1,outcome,[1],inactive
same,AC50,[2],5.45 µM (active)
same,AC50,[3],11 µM (active)
same,outcome,[4],inactive
same,outcome,[5],inactive
same,outcome,[6],inactive
same,outcome,[7],inactive
same,outcome,[8],inactive
same,AC50,[19],26.5 µM (active)
same,outcome,[9],inactive
same,outcome,[10],inactive
same,outcome,[11],inactive
same,outcome,[12],inactive
same,outcome,[13],inactive
same,AC50,[14],3.97 µM (active)
same,AC50,[15],17.1 µM (active)
same,outcome,[16],inactive
same,outcome,[17],inactive
same,outcome,[18],inactive
FC(F)(F)C(F)(F)C(F)(F)C(F)(F)C(F)(F)C(F)(F)C(F)(F)C(F)(F)F,outcome,[1],inactive
same,outcome,[2],inactive
same,outcome,[3],inactive
same,outcome,[4],inactive
same,outcome,[5],inactive
same,outcome,[6],inactive
same,outcome,[7],inactive
same,outcome,[8],inactive
same,outcome,[20],inactive
same,outcome,[9],inactive
same,outcome,[10],inactive
same,outcome,[11],inactive
same,outcome,[12],inactive
same,outcome,[13],inactive
same,outcome,[15],inactive
same,outcome,[16],inactive
same,outcome,[17],inactive
same,outcome,[18],inactive
O[Si](c1ccccc1)(c1ccccc1)c1ccccc1,outcome,[1],inactive
same,outcome,[2],inactive
same,outcome,[3],inactive
same,outcome,[4],inactive
same,outcome,[5],inactive
same,outcome,[6],inactive
same,AC50,[7],7.56 µM (active)
same,outcome,[8],inactive
same,AC50,[9],5.61 µM (active)
same,AC50,[10],5.35 µM (active)
same,outcome,[11],inactive
same,outcome,[12],inactive
same,outcome,[13],inactive
same,outcome,[14],inactive
same,AC50,[15],5.43 µM (active)
same,outcome,[16],inactive
same,outcome,[17],inactive
same,outcome,[18],inactive
OCC(F)(F)C(F)(F)C(F)(F)C(F)(F)C(F)(F)C(F)(F)F,outcome,[1],inactive
same,outcome,[2],inactive
same,outcome,[3],inactive
same,AC50,[4],55.1 µM (active) and 41.2 µM (active)
same,outcome,[5],inactive
same,outcome,[6],inactive
same,AC50,[7],30 µM (active) and 49.7 µM (active)
same,outcome,[8],inactive
same,AC50,[9],48.6 µM (active) and 49.4 µM (active)
same,AC50,[10],45.4 µM (active)
same,outcome,[10],inactive
same,outcome,[11],inactive
same,outcome,[12],inactive
same,AC50,[13],49.3 µM (active)
same,outcome,[13],inactive
same,AC50,[14],54.6 µM (active) and 46 µM (active)
same,AC50,[15],47.6 µM (active)
same,outcome,[15],inactive
same,outcome,[16],inactive
same,outcome,[17],inactive
same,outcome,[18],inactive
CCN(CC)c1ccc2c(C)cc(=O)oc2c1,outcome,[1],inactive
same,outcome,[2],inactive
same,outcome,[3],inactive
same,outcome,[4],inactive
same,outcome,[5],inactive
same,outcome,[6],inactive
same,outcome,[7],inactive
same,outcome,[8],inactive
same,outcome,[9],inactive
same,outcome,[10],inactive
same,outcome,[11],inactive
same,outcome,[12],inactive
same,outcome,[13],inactive
same,AC50,[14],30.5 µM (active)
same,outcome,[15],inactive
same,outcome,[16],inactive
same,outcome,[17],inactive
same,outcome,[18],inactive

# Source: PubChem BioAssay (EPA / NIEHS)
